Measured values as given in PubChem BioAssay.
Records with an inconclusive call do not appear. The source made the active and inactive calls. Unless noted, no stated cut-off is given here; in the data, active means inhibition above about 30%; inactive means the rest.

How the values were obtained:
[1] = Her2 expression decrease, cell viability multiplex – SKBR3 breast tumor cells, AlphaScreen, ATP viability, primary screen (AID 461;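 active means Her2 level under about 52% in both replicate screens, with viability over 70% of control, limit read from the data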;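 on Her2 level: lower value means less Her2 protein in the cells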;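 on viability: percent of carrier control wells set as 100% viability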); settings: SKBR3 Her2 protein level, 18-24 h, measured here: SKBR3 viability, ATP luminescence, at 10 µM
[2] = target: Receptor tyrosine-protein kinase erbB-2 (Homo sapiens) (UniProt P04626); experiment: as above; settings: 18-24 h, at 10 µM, stronger effect = lower value
Sequence of Receptor tyrosine-protein kinase erbB-2 (Homo sapiens) (P04626 whole entry, looked up): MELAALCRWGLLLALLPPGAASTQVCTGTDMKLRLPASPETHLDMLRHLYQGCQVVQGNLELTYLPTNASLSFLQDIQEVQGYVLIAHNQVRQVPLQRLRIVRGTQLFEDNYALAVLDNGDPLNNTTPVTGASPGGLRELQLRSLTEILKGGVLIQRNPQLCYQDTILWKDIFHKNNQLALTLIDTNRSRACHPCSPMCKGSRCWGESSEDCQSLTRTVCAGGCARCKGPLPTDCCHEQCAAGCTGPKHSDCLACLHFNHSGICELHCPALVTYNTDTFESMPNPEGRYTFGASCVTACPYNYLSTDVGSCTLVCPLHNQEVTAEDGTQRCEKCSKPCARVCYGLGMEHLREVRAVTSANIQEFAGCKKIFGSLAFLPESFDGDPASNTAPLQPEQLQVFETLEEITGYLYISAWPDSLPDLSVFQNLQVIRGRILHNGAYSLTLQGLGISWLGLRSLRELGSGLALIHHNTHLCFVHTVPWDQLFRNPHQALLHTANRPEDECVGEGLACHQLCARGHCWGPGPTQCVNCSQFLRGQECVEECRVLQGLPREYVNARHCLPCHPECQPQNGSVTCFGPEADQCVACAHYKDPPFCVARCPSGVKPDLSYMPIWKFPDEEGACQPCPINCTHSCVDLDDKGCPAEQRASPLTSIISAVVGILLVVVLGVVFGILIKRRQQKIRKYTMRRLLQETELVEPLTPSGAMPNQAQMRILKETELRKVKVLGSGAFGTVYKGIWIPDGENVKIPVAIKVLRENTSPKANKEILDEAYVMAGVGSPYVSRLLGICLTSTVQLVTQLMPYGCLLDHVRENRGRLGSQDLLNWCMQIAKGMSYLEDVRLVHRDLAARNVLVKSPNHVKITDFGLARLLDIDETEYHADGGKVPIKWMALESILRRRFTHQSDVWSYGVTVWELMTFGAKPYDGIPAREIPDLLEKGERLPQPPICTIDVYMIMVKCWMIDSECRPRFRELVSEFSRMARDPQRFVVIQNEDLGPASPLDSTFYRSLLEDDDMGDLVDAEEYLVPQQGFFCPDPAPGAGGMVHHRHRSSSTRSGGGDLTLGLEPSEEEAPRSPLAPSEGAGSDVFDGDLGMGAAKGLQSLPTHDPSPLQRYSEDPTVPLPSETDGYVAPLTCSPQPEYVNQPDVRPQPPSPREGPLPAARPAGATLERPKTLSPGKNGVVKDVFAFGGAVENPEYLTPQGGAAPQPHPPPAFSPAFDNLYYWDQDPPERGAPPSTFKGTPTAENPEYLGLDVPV

[3] = reduced viability of SK-BR-3 breast cancer cells – cell-based, 24 h, human, pilot screen (AID 572;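 active means viability at or below 10% of carrier control in both of two separate runs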;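 further: compound exposure lasted between 18 and 24 h rather than exactly 24 h; 100% = carrier-treated control wells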); settings: SK-BR-3 viability, CellTiter-Glo luminescence, at 10 µM, stronger effect = lower value
[4] = HUVEC growth inhibition – cell-based, human, primary screen (AID 575;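 active means viability at or below 30% in both replicate assays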;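 further: 100% = median of untreated cell wells with 0.1% DMSO on each plate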); settings: HUVEC proliferation, CellTiter-Glo luminescence, 72 h; at 10 µM; stronger effect = lower value
[5] = H69AR cell proliferation blockers – human, duplicate replicates, primary screen (AID 580;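 active means viability at or under a set limit in both replicates, limit being median viability minus 3 SD, cut at about 48% in these data, passing the limit was not always enough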;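 further: 100% = mean luminescence of untreated wells and 0% = no signal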); settings: H69AR lung tumor cells viability, ATP luminescence, 72 h; at 10 µM; stronger effect = lower value
[6] = MRP1 drug-resistance reversers in H69AR cells – cell-based, doxorubicin co-treatment, pilot screen (AID 601;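 active means viability loss from added drug above about 55%, and viability with drug at most 40%, in both replicates, limit read from the data, passing the limit was not always enough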); settings: CellTiter-Glo, 72 h, at 10 µM; for differential viability (reversal): stronger effect = higher value
[7] = yeast transport mutant growth inhibition pilot in 384-well plates, post-Golgi transport modulator project (AID 636; in the data active means inhibition above about 31%); settings: absorbance 615 nm, about 18 h, stronger effect = higher value
[8] = growth suppression of yeast trafficking mutant, preliminary HTS, modulators of trafficking downstream of Golgi apparatus project, 1536-format plate, OD 615 nm (AID 637); settings: yeast transport mutant growth, absorbance 615 nm, 18 h; stronger effect = higher value
[9] = S. cerevisiae growth inhibition in permissive medium (OD615), pilot counter-assay for S. cerevisiae lifespan shortening project, permissive growth control (AID 705;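 active means growth inhibition above 25% in both replicates, a cutoff set 3 SD above the mean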); settings: OD615, 24 h, at 10 µM, stronger effect = higher value
[10] = S. cerevisiae growth inhibition in restrictive medium, OD615, pilot screen, restrictive growth control, yeast lifespan reduction project (AID 706;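 active means growth inhibition above a set limit, 3 SD over mean compound inhibition, in both replicates, cut at about 43% in these data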;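 further: modified DeaD lifespan yeast strain shifted to restrictive glucose medium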); settings: OD615, 48 h, at 10 µM, stronger effect = higher value
[11] = doxorubicin toxicity protection in MRP-1 cells – H69AR cells, CellTiter-Glo, duplicate, MRP-1 activator project, pilot screen (AID 807;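 active means viability increase at or above a cutoff of the median across tested compounds plus 3 SD, cut at about 8.5% in these data, passing the limit was not always enough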;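 further: compound pretreatment 18-22 h then 72 h combined with doxorubicin; 0% = doxorubicin alone and 100% = vehicle without doxorubicin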); settings: H69AR viability with doxorubicin, CellTiter-Glo luminescence; at 10 µM; stronger effect = higher value
[12] = viability of HCT116 without oncogenic beta-catenin – human colon tumor cells, pilot screen (AID 823;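 active means cell viability at or below a set limit in both duplicate runs, the limit being the all-compound median minus 4 SD, cut at about 23% in these data, passing the limit was not always enough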;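 further: 0% = wells killed by 20 µM Hyamine and 100% = untreated DMSO cell wells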); settings: HCT116 beta-catenin knockout viability, CellTiter-Glo, 60 h; at 10 µM; stronger effect = lower value
[13] = viability of PTEN-null HCT116 cells – cell-based, HCT116 clonal line, CellTiter-Glo, pilot screen (AID 824;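 active means viability at or below 27.92% in each of two runs, the all-compound median minus 4 SD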;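 further: 0% = 20 µM Hyamine control and 100% = vehicle cell control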); settings: HCT116 PTEN-deleted viability, 60 h, at 10 µM, stronger effect = lower value
[14] = RAM pathway blockade in budding yeast – dse1pr::URA3 reporter, 5-FOA selection, pilot screen (AID 869;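 active means inhibition over a set limit, the all-compound mean plus 3 SD, in both replicate runs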;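 further: 0% = DMSO wells with no growth and 100% = 10 µM 1-NA-PP1 with full growth; RAM network block rescues cells from 5-FOA so hits raise OD615 growth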); settings: S. cerevisiae dse1pr::URA3 5-FOA growth, OD615, 2 d; at 10 µM; stronger effect = higher value; strain carries analog-sensitive mutant Cbk1 kinase
[15] = RAM signaling pathway blockade in yeast – S. cerevisiae, Pdr1DBD-CYC8 efflux-inhibited sensitized strain, primary screen (AID 1298;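 active means RAM network inhibition above 8.4% in each of two replicates, 3 SD over the compound average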;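 further: 0% = DMSO untreated cells without growth and 100% = 10 µM 1-NA-PP1 full growth; higher means more yeast growth rescued from 5-FOA killing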); settings: S. cerevisiae cbk1-as DSE1-URA3 strain, 5-FOA growth OD615, 2 d; at 50 µM; stronger effect = higher value
[16] = H69AR cells + 2 uM doxorubicin, measured here: viability with 2 uM doxorubicin, stronger effect = lower value
[17] = H69AR cells, compound alone cytotoxicity

Compound | viability [1] | Her2 level [2] | viability [3] | viability [4] | viability [5] | differential viability (reversal) ([6]; H69AR cells + 2 uM doxorubicin) | viability [6, 16] | viability [6, 17] | inhibition [7] | inhibition [8] | growth inhibition [9] | growth inhibition [10] | viability increase [11] | viability [12] | viability [13] | inhibition [14] | RAM network inhibition [15]
CC1CC(NC(=O)c2cnc3n(c2=O)CCS3)CC(C)(C)C1 (stereo not given) | 83.5% | 108% (inactive) | 83.5% (inactive) | 85.8% (inactive) | 91.7% (inactive) | 6.09% (inactive) | 85.6% | 91.7% | -4.13% (inactive) | -3% (inactive) | -8.98% (inactive) | -8.4% (inactive) | -0.41% (inactive) | 99% (inactive) | 90% (inactive) | 0.545% (inactive) | 0.68% (inactive)
O=C(CSc1nnc(Cn2c(=O)sc3ccccc32)n1-c1ccccc1)Nc1nccs1 | 97% | 106% (inactive) | 97% (inactive) | 66.9% (inactive) | 84.2% (inactive) | 0.24% (inactive) | 84% | 84.2% | -5.73% (inactive) | -4.43% (inactive) | 11.2% (inactive) | 27.2% (inactive) | -3.44% (inactive) | 89.5% (inactive) | 90% (inactive) | 2.44% (inactive) | 2.05% (inactive)
COc1ccc(-n2c(Cc3cccn3C)nnc2SCC(N)=O)cc1 | 94.5% | 95% (inactive) | 94.5% (inactive) | 112% (inactive) | 97.5% (inactive) | 2.7% (inactive) | 94.8% | 97.5% | 0.64% (inactive) | -3.5% (inactive) | 8.68% (inactive) | 5.57% (inactive) | -2.07% (inactive) | 97.6% (inactive) | 94.4% (inactive) | 1.42% (inactive) | 0.63% (inactive)
CC(C)n1c(CN2CCN(C)CC2)nc2c1c(=O)n(C)c(=O)n2C | 95.5% | 86% (inactive) | 95.5% (inactive) | 93.8% (inactive) | 98.5% (inactive) | 9.28% (inactive) | 89.2% | 98.5% | -7.57% (inactive) | 1.8% (inactive) | -7.82% (inactive) | 4.92% (inactive) | 0.07% (inactive) | 101% (inactive) | 103% (inactive) | 0.885% (inactive) | 5.22% (inactive)
CC(=O)NC(C)c1nc2ccccc2n1C(C)C (stereo not given) | 90% | 106% (inactive) | 90% (inactive) | 88.1% (inactive) | 93.9% (inactive) | 12.4% (inactive) | 81.5% | 93.9% | -2.8% (inactive) | -2% (inactive) | -5.54% (inactive) | -15.8% (inactive) | -2.65% (inactive) | 84.8% (inactive) | 90% (inactive) | 3.16% (inactive) | -0.31% (inactive)
CCOC(=O)c1ccc2[nH]c3c(c2c1)CN(C)CC3 | 94% | 87.5% (inactive) | 94% (inactive) | 86.6% (inactive) | 93.7% (inactive) | 7.91% (inactive) | 85.8% | 93.7% | -4.27% (inactive) | -0.83% (inactive) | -4.7% (inactive) | 10.1% (inactive) | 0.26% (inactive) | 44% (inactive) | 56.9% (inactive) | 0.51% (inactive) | 0.47% (inactive)
CCCCN(C)C(=O)c1ccc(CS(=O)(=O)c2ccccc2C)o1 | 93% | 86.5% (inactive) | 93% (inactive) | 120% (inactive) | 81.3% (inactive) | -5.93% (inactive) | 87.2% | 81.3% | 1.28% (inactive) | -2.17% (inactive) | 6.16% (inactive) | 14.7% (inactive) | -1.67% (inactive) | 93.8% (inactive) | 91.7% (inactive) | -0.45% (inactive) | 3.61% (inactive)
CCSc1nc2c(c(=O)[nH]1)C(c1cccnc1)C(C(=O)OC(C)C)=C(C)N2 (stereo not given) | 95.5% | 83.5% (inactive) | 95.5% (inactive) | 90.9% (inactive) | 97.4% (inactive) | 15.6% (inactive) | 81.8% | 97.4% | -4.19% (inactive) | -0.33% (inactive) | -18.5% (inactive) | -8.67% (inactive) | -3.07% (inactive) | 92.3% (inactive) | 92.5% (inactive) | 0.98% (inactive) | 0.72% (inactive)
Cc1cc(C)cc(N2C(=O)CC(N3CCOCC3)C2=O)c1 (stereo not given) | 104% | 84% (inactive) | 104% (inactive) | 100% (inactive) | 191% (inactive) | 98.5% (inactive) | 92.2% | 191% | -1.89% (inactive) | 0.82% (inactive) | -9.16% (inactive) | -2.19% (inactive) | -0.95% (inactive) | 102% (inactive) | 92.5% (inactive) | 0.41% (inactive) | 0.87% (inactive)
COc1cccc(NC(=O)CSc2nnc(Cc3cccn3C)n2-c2ccc(F)cc2)c1 | 94.5% | 115% (inactive) | 94.5% (inactive) | 85.7% (inactive) | 78.2% (inactive) | -8.06% (inactive) | 86.2% | 78.2% | -7.73% (inactive) | -8% (inactive) | 0.385% (inactive) | 13.1% (inactive) | -4.32% (inactive) | 88.9% (inactive) | 90.1% (inactive) | 1.09% (inactive) | 6.98% (inactive)
